Laboratory results: PubChem BioAssay (NCI)
The panel holds about 79,000 compounds, 15% with a hit somewhere; the sample as a whole holds those more often. Rule as the data show it: active = growth inhibition above about 70%; inactive = the rest.

Experiments:
[1] = NCI Yeast Anticancer Drug Screen. Data for the rad50 strain (AID 155);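 also: 0% = growth of vehicle-only cultures of the same strain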; conditions: S. cerevisiae rad50 strain growth inhibition; at 50.0 µM; hits give high values
In short: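 DNA repair mutant yeast, compound exposure, growth read-out; inhibition is taken relative to vehicle.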

[2] = NCI Yeast Anticancer Drug Screen. Data for the mec2-1 strain (AID 157); conditions: S. cerevisiae mec2-1 strain, at 50.0 µM, hits give high values
In short: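 Cells of the genetically defined mec2-1 yeast strain are incubated with test compound. Inhibition of growth is calculated against vehicle-treated controls.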

[3] = NCI Yeast Anticancer Drug Screen. Data for the sgs1 mgt1 strain (AID 161);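 also: 0% = growth of cultures given vehicle only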; conditions: S. cerevisiae sgs1 mgt1 strain, at 50.0 µM, hits give high values
In short: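 Test agents were incubated with a DNA-repair-mutant yeast strain. Growth was then read and compared against vehicle-treated controls.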

[4] = NCI Yeast Anticancer Drug Screen. Data for the cln2 rad14 strain (AID 165);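 also: 0% = growth equal to vehicle treated cultures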; conditions: S. cerevisiae cln2 rad14 strain, at 50.0 µM, hits give high values
In short: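 The screen exposed genetically defined yeast (cln2 rad14) to test compounds and scored growth inhibition relative to vehicle-treated controls.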

[5] = NCI Yeast Anticancer Drug Screen. Data for the bub3 strain (AID 167); conditions: S. cerevisiae bub3 mutant strain, at 50.0 µM, hits give high values
In short: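 In this screen, a yeast mutant lacking normal mitotic checkpoint function is challenged with compound. Relative growth versus vehicle gives the inhibition value.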

[6] = NCI Yeast Anticancer Drug Screen. Data for the mlh1 rad18 strain (AID 175); conditions: S. cerevisiae mlh1 rad18 strain growth inhibition; at 50.0 µM; hits give high values
In short: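 Compound-treated yeast growth, normalised to vehicle controls. Strain bears defined DNA repair mutations.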

Measured: growth inhibition

CCOC(=O)c1[nH]c(CC(=O)O)c(C(=O)OCC)c1C
inactive: [1] -6.8% | [2] 3% | [3] 9% | [4] -44.9% | [5] 3.9% | [6] 5.1%

O=C(Nc1ccc(F)c([N+](=O)[O-])c1)Nc1ccccc1C(F)(F)F
inactive: [1] 3.95% | [2] 29.6% | [3] 33.8% | [4] -3.5% | [5] 31.3% | [6] 25.8%

CN(C)c1nc(O)cc(=O)[nH]1
inactive: [1] 5.05% | [2] -0.35% | [3] -6.6% | [4] -34.8% | [5] 8.3% | [6] 25.3%

CCCCCCCCNc1ncnc2[nH]ncc12
inactive: [1] 7.15% | [2] 11.3% | [3] 22.1% | [4] 6.5% | [5] 47.2% | [6] 13.9%

C(=C\c1ccc(/C=C/c2ccccc2)nn1)/c1ccccc1
inactive: [1] -5.8% | [2] -3.1% | [3] -1.65% | [4] -21.4% | [5] 0.8% | [6] -2.1%

NC(=O)c1[nH]c(N=Nc2ccc(S(N)(=O)=O)cc2)nc1N
inactive: [1] 28.6% | [2] 13.6% | [3] 15% | [4] -5.1% | [5] -15.7% | [6] 17.9%

CCCCc1c2c(nc3c1CCCC3O)CCCC2 (centres undefined)
inactive: [1] -40.4% | [2] -63% | [3] -13.9% | [4] 13.2% | [5] -8.1% | [6] -23.9%

O=C1c2cc3c(cc2C(=O)c2[nH]ncc21)OCO3
inactive: [1] 60.5% | [2] 30.4% | [3] 16.7% | [4] -20.2% | [5] 19.1% | [6] 17.2%

CCCCCNc1ccnc(=O)[nH]1
inactive: [1] 11.8% | [2] 6.8% | [3] 2% | [4] -39.5% | [5] -12.9% | [6] -12.7%

CC(C)CC(O)C(C)C (centres undefined)
inactive: [1] -18.3% | [2] -15.8% | [3] 0.15% | [4] 31.3% | [5] -6.8% | [6] 1.35%

ClCCCCCOCCCCCCl
inactive: [1] 8.15% | [2] 1.25% | [3] -1.5% | [4] -11.7% | [5] -4.75% | [6] -1.05%

CCn1nc(C)c2c1C(=O)NCC(=O)N2
inactive: [1] -34.1% | [2] -44.6% | [3] -26.9% | [4] -10.4% | [5] -17.6% | [6] -2.3%

COc1ccc(CC(NC(=O)OCc2ccccc2)C(=O)NC2C(CO)OC(n3cnc4c(N)ncnc43)C2O)cc1 (centres undefined)
inactive: [1] 25.8% | [2] -6% | [3] 10.2% | [4] 2.15% | [5] -0.75% | [6] -1.75%

Cc1ccc(S(=O)(=O)OC2=C/C(=N\c3onc(C)c3C)c3ccccc3C2=O)cc1
inactive: [1] -41.6% | [2] -19.4% | [3] -27.9% | [4] -5.4% | [5] -15% | [6] -19.3%

CCN(CC)CCNC(=O)c1c(C)cc(C)cc1C
inactive: [1] -5.1% | [2] 0.2% | [3] -0.3% | [4] -53.2% | [5] -1.95% | [6] 10.8%

NCC(O)COCc1ccccc1 (centres undefined)
inactive: [1] -16.1% | [2] -24.4% | [3] -1.65% | [4] -28.1% | [5] -1.6% | [6] -0.35%

COC1(OC)c2no[n+]([O-])c2C(OC)(OC)c2c1no[n+]2[O-]
inactive: [1] -11.7% | [2] -4.8% | [3] -6.35% | [4] 19.1% | [5] 20.6% | [6] -4.35%

CC(C)Oc1ccc(C(=O)O)cc1
inactive: [1] 23.6% | [2] 5.05% | [3] 4.75% | [4] -0.15% | [5] -19.1% | [6] 14.1%

Cc1ccc(S(=O)(=O)C(CC(=O)O)c2ccccc2)cc1 (centres undefined)
inactive: [1] 0.35% | [2] 0.15% | [3] 6.15% | [4] 4.15% | [5] 1.7% | [6] 4.2%

COC(=O)CCC(=O)Nc1ccccc1C(F)(F)F
inactive: [1] -8.55% | [2] 5.3% | [3] 7.65% | [4] 3.2% | [5] 8.45% | [6] 1%

CC(=O)NC(CCC(=O)C=[N+]=N)C(=O)O (centres undefined)
inactive: [1] 18.4% | [2] -14.7% | [3] 33.5% | [4] 14.1% | [5] 23.8% | [6] 12.6%

C=C1CCC(OC(C)=O)C2(C)C(OC(C)=O)CC3OC3(C)C2C(OC(C)=O)C2C(C)C(=O)OC2C1Cl (centres undefined)
inactive: [1] 3.2% | [2] -20.8% | [3] 1.55% | [4] 6.45% | [5] 3% | [6] 4.8%

CC[C@@]12CCC(=S)N(CCSc3ccccc3)[C@@H]1c1c(n(S(=O)(=O)c3ccc(OC)cc3)c3ccccc13)CC2
inactive: [1] -38% | [2] -18.1% | [3] 0.3% | [4] -15.9% | [5] 0.7% | [6] -5.3%

Clc1ccc(OCCSCCCCCCCCCCSCCOc2ccc(Cl)cc2)cc1
inactive: [1] -2% | [2] -3.4% | [3] 13.9% | [4] -24% | [5] -8.7% | [6] -21.1%

Cc1ccc(S(=O)(=O)N(N)CCC#N)cc1
inactive: [1] 7.3% | [2] 4.55% | [3] 14.8% | [4] -24.1% | [5] -10.1% | [6] 14.6%

CN1C/C(=C\c2ccc(N(C)C)cc2)C(=O)/C(=C/c2ccc(N(C)C)cc2)C1
inactive: [1] -17.6% | [2] -8.05% | [3] -2.2% | [4] -1.35% | [5] 4.05% | [6] -9.85%

Cc1ccc(CSCc2c(CSCc3ccc(C)cc3)c(CSCc3ccc(C)cc3)c(CSCc3ccc(C)cc3)c(CSCc3ccc(C)cc3)c2CSCc2ccc(C)cc2)cc1
inactive: [1] -6% | [2] 0.9% | [3] 5.8% | [4] 29.8% | [5] 1.75% | [6] 6.85%

O=C(c1no[n+]([O-])c1C(=O)c1csc2ccccc12)c1csc2ccccc12
inactive: [1] -9.7% | [2] -2.2% | [3] -31.9% | [4] -39.9% | [5] -10.3% | [6] -0.25%

O=C(CC(O)(C(F)(F)F)C(F)(F)F)c1cccs1
inactive: [1] 3.65% | [2] 15.4% | [3] 3.75% | [4] -34.9% | [5] -5.15% | [6] 7.5%

CCOc1ccc(N=Nc2c(C)nn(C(N)=S)c2OCC)cc1
inactive: [1] -54.6% | [2] -21.6% | [3] 11.6% | [4] -38.5% | [5] -5.25% | [6] -7.35%

COc1ccc(CC(NC(=O)OCc2ccccc2)C(=O)O)cc1 (centres undefined)
inactive: [1] 1.15% | [2] 4.15% | [3] 2.7% | [4] -52.1% | [5] 18.7% | [6] 6.6%

OC1CCCCC1[n+]1ccccc1 (centres undefined)
inactive: [1] -7.8% | [2] -0.6% | [3] -7.45% | [4] -24.1% | [5] -7.35% | [6] -0.55%

OCCSC1CCCCC1
inactive: [1] 12.1% | [2] 6.35% | [3] -1.55% | [4] 0.1% | [5] -16.1% | [6] 1.5%

CN1c2ccccc2C(=O)NC12CCN(Cc1ccccc1)CC2
inactive: [1] -30.2% | [2] -16.3% | [3] -12.8% | [4] 0.75% | [5] 12.3% | [6] -21.2%

c1ccc(N=C(c2ccccc2)c2ccccc2)cc1
inactive: [1] 9.25% | [2] -6.65% | [3] -6.05% | [4] -6.65% | [5] -7.65% | [6] 26.3%

CC(C)(O)c1cc(F)ccc1N
inactive: [1] -0.75% | [2] 11.3% | [3] -1.3% | [4] 15.3% | [5] 29.6% | [6] 8.3%

CC[N+](CC)(CC)C[Si](C)(C)C
inactive: [1] 5.05% | [2] 5.7% | [3] 12.1% | [4] 2.4% | [5] 12% | [6] -6%

NC(=O)c1ccc(NCC2=CC(=O)C=CC2=O)cc1
inactive: [1] -9.85% | [2] 3.25% | [3] -5.05% | [4] -2.6% | [5] -17.9% | [6] 16.8%

CCCCCSC
inactive: [1] 21% | [2] -12.1% | [3] 11.2% | [4] 10.1% | [5] 7.9% | [6] 28.6%
